We go through 36 compounds from PubChem BioAssay (NCI).

Each structure is given as a SMILES string. This is part of a sample that, as a whole, favours compounds with a hit. Of some 83,000 tested, about 20% had one in any assay.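 How to read the values: 0–100, growth inhibition (40 = 60% inhibited); 0, no net growth; -100 to 0, cell death (-40 = 40% of starting cells died; -100 = all dead).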 Values without a mark were called inactive. Active and inactive are the calls of the source. The calls were made as follows: active = growth percent below 10; inactive = the rest.

The test system of the assay is OVCAR-3 ovarian. Kind of assay: NCI-60 one-dose screen, 48 h (100 = growth as untreated, 0 = no growth, -100 = all killed). The settings on record: 10 µM unless noted.
In the case of `O=C(Nc1nc2ccc(C(=O)N3CCN(/C=C/c4ccccc4)CC3)cc2s1)c1ccc(NCCc2ccccc2)c([N+](=O)[O-])c1`, the growth is 59.3%.

As for `COC12C=C/C(=C(/C(=O)OCc3ccncc3)C(=O)CCCCCCCCC3(OC)C=C/C(=C(/C(=O)OCc4ccncc4)C(=O)CCCCCCCC1)O3)O2`, the growth is -74.3% (active).

For the compound `Cc1ccc2c(n1)C(=O)C(Br)=C(C1CCCC1)C2=O`, the growth was 82.9%.

With `C#COc1cccc(Nc2c(C#N)cnc3ncc(NC(=O)CCl)cc23)c1`, the growth was 7.58% [6.25 µM] (active).

`COc1cc(-c2csc(NC(=O)c3ccc(N4CCOCC4)c(C(F)(F)F)c3)n2)cc(OC)c1OC`: the growth is 38.3%.

In the case of `CC/C=C\C[C@H](O)C/C=C1/C(=O)C=C[C@@H]1C/C=C\CCCC(=O)N(C)C`, the growth was 8.73% (active).

As to `Oc1c(I)cc(I)cc1CNCCN(Cc1ccccn1)Cc1ccccn1`, the growth was -59.7% (active).

With `CC1=C([Se]CC(OC(=O)CC[Se]c2ccccc2)C(=O)NC(C)(C)C)C(=O)c2ccccc2C1=O` (stereo unspecified), the growth was -95.9% (active).

With `Cc1cn(-c2cc(NC(=O)c3cncc(C#Cc4cnc(N)c5ncccc45)c3)cc(C(F)(F)F)c2)cn1`, the growth is 92.1%.

As for `CC(C)c1ccc(-n2c(=S)[nH]c3sc4cc(O)ccc4c3c2=O)cc1`, the growth was 104%.

In the case of `COc1ccccc1CNc1c2ccccc2nc2ccccc12`, the growth is 54.3%.

For `COC(=O)c1nc(-c2ccccc2)oc1S(=O)(=O)Cc1ccccc1`, the growth is 41.1%.

On to `O=C1/C(=C/c2ccccc2Br)COc2ccc(O)cc21`, for which the growth is 54.5%.

`C/C(Cc1ccc(Cl)cc1)=C(\c1ccc(O)cc1)c1ccc(Cl)cc1`: the growth is 103%.

On to `COC12C=C/C(=C(/C(=O)OCc3ccncn3)C(=O)CCCCCCCCC3(OC)C=C/C(=C(/C(=O)OCc4ccncn4)C(=O)CCCCCCCC1)O3)O2`, for which the growth was -52.4% (active).

For `CCc1ccccc1-n1c(-c2ccc(OC)cc2)cc(-c2ccc(OC)cc2)c(C#N)c1=O`, the growth was 82.2%.

As for `COCCn1cc(-c2csc(-c3cn(C)c4ccc(Br)cc34)n2)c2cccnc21`, the growth is 80.3%.

On to `C=CCc1c(O)c(C(=O)/C=C/c2ccccc2)c(OC)c2ccoc12`, for which the growth was 13.7%.

Turning to `COc1cc(-c2nc3sccn3c2-c2ccnc(NCCNS(=O)(=O)c3ccccc3)n2)ccc1F`, the growth was 74.9%.

For the compound `O=c1c2cnn(-c3ccccc3)c2n2c(CN3CCOCC3)nnc2n1-c1ccccc1`, the growth is 105%.

With `O=C1C(Cl)=C(Nc2ccc(S(=O)(=O)N3CCOCC3)cc2)C(=O)c2ccccc21`, the growth was 72.8%.

As for `O=C(COc1ccc(-c2nc3cc(Cl)c(Cl)cc3[nH]2)cc1)N=Nc1c(O)[nH]c2ccc(Cl)cc12`, the growth was 75.1%.

Consider `CC1CCc2c(C(=O)Nc3ncc(Cc4cccc([N+](=O)[O-])c4)s3)csc2C1` (stereo unspecified), for which the growth is 1.09% (active).

As for `CC(C)(Sc1cc(C(C)(C)C)c(O)c(C(C)(C)C)c1)Sc1cc(C(C)(C)C)c(OC(=O)CCCC(=O)O)c(C(C)(C)C)c1`, the growth was 44.2%.

For the compound `CCSc1oc(-c2ccccc2)nc1[P+](c1ccccc1)(c1ccccc1)c1ccccc1`, the growth is 3.17% (active).

On to `C#CCOC(=O)/C=C/c1cn(-c2ccccc2)nc1-c1ccc(OC)cc1`, for which the growth is 103%.

As to `Cc1ccc(CNc2ccc3nc(CCC4CCCCC4)[nH]c3c2)cc1`, the growth was 28.6%.

In the case of `CCn1c(SCC(=O)N/N=C(\C)c2ccc(Cl)cc2)nc2c1c(=O)n(C)c(=O)n2C`, the growth was 115%.

On to `COc1ccc(\C=N/N=C(N)/C(N)=N\N=C/c2ccc(OC)cc2)cc1`, for which the growth was 108%.

On to `c1cc2c(ccc3[nH]c(-c4ccc5[nH]ncc5c4)c4c(c32)CCCC4)n1`, for which the growth was 72.5%.

In the case of `Cc1ccc2c(Cn3cc(CSc4nc5ccccc5o4)nn3)cc(=O)oc2c1`, the growth was 115%.

Turning to `C=C(C)[C@@H]1CCC[C@]2(COS(=O)(=O)c3ccc(C)cc3)CC[C@]3(C)[C@@H](CC[C@@H]4[C@@]5(C)CCCNC(C)(C)[C@@H]5CC[C@]43C)[C@@H]12`, the growth was -87.7% (active).

Turning to `COC(=O)c1c(C)c2n(c1C)C(=O)C(c1ccccc1)=C2`, the growth was 104%.

For `COc1cc2cc(NCc3cccc(Cl)c3)nc(C)c2cc1OC`, the growth was 60.1%.

Take `CCN(CC)Cc1cc(C=C2C(=O)NC(=S)NC2=O)cc(OC)c1O`: the growth is 114%.

For the compound `Cc1cc(=O)oc2cc(OCc3nn4c(Nc5nc6ccccc6s5)c(-c5ccccc5)nc4s3)ccc12`, the growth is 95.3%.
